According to PubChem BioAssay AID1259240 (Keith Lab, Institute of Cancer Science, University of …, 2017):
Calls of active or inactive are those of the source. Rule as the data show it: active = fold change mostly below about -2 (no sharp cut-off); inactive = mostly above about -1.8.

Assay: TERT promoter activity modulators, primary screen, cell-based, luciferase reporter, human (AID 1259240)
Conditions: A2780 TERT promoter luciferase reporter, 16 h; at 20 µM, fold versus average of vehicle-only wells

SMILES	fold change	outcome
CC(=O)c1ccc2c(c1)c1cc(C(C)=O)ccc1n2C	-1.83 (inactive)	
CCSC1=NSC2=NC(=O)/C(=C\c3coc4ccccc4c3=O)C(=N)N12	1.16 (inactive)	
Clc1ccc(CNc2ccc3nncn3n2)cc1	-1.3 (inactive)	
Cc1ccccc1-c1nc(CSCC(=O)O)c(C)o1	-1.01 (inactive)	
Cc1[nH]nc2c1C(c1ccccc1F)NC2=O (stereo not drawn)	-1.71 (inactive)	
Fc1ccc(Br)cc1C1C=C(c2cccnc2)Nc2ncnn21 (stereo not drawn)		inactive
O=C(CSc1nc(-c2ccco2)cc(C(F)(F)F)n1)NCc1cccnc1	-1.4 (inactive)	
COc1ccc(OC)c(NC(=O)CSc2nc(-c3cccs3)nc3c2c(=O)n(C)c(=O)n3C)c1	1.71 (inactive)	
Cc1ccc(-c2cc(N)n(S(=O)(=O)c3cccc([N+](=O)[O-])c3)n2)cc1	1.05 (inactive)	
Cc1cc(NC(=O)c2onc(C)c2Cl)n(-c2ccccc2)n1	1.18 (inactive)	
O=C(O)CN1C(=O)/C(=C\c2cn(Cc3ccc(F)cc3)c3ccccc23)SC1=S	-1.28 (inactive)	
CCOc1ccc(Oc2nc(NC(C)(C)C)nc(N3CCOCC3)n2)nn1	1.49 (inactive)	
CCOC(=O)N1CCN(c2c(N(CC)CCN(C)C)c(=O)c2=O)CC1	-1.33 (inactive)	
COc1ccc(-c2n[nH]c3c2C(c2ccc(Cl)cc2)NC3=O)cc1 (stereo not drawn)	-3 (active)	
COCC(=O)N1N=C(c2ccc(NS(C)(=O)=O)cc2)CC1c1ccccc1 (stereo not drawn)	1.13 (inactive)	
O=C(O)CSc1nc(-c2cccs2)cc(C(F)(F)F)n1	-1.48 (inactive)	
CCCOc1ccc(Cc2nn3c(=O)/c(=C\c4cccc(OC(C)=O)c4)sc3nc2=O)cc1	-1.43 (inactive)	
CCOC(=O)C1CCCN(c2c(NCCCN3CCN(C)CC3)c(=O)c2=O)C1 (stereo not drawn)	-1.03 (inactive)	
Cc1cccc(C(=O)N2N=C(c3ccc(NS(C)(=O)=O)cc3)CC2c2ccco2)c1 (stereo not drawn)	1.31 (inactive)	
CC(C)CCNS(=O)(=O)c1ccc2c(c1)n(C)c(=O)c(=O)n2C	1.28 (inactive)	
Cc1nc2c(-c3ccccc3)c(C)nn2c(C)c1CCC(=O)NO	-1.49 (inactive)	
CCOc1ccc(-n2c(O)c(C3=c4cc(Br)ccc4=NC3=O)[nH]c2=S)cc1		inactive
C=CCNc1nc2c(c(=O)[nH]c(=O)n2C)n1CCOc1ccccc1	-1.07 (inactive)	
